The list is not random: actives were taken first. Their share in the collection is about 2.8%.
POLH inh: blocks human DNA polymerase eta activity | AID 588591 | Potency, µM (top dose mostly 114 µM), without a hit: top-dose activity change, negative = inhibition, actives largely listed as inhibitors | 390,000 tested, 1.2% active | Q9Y253 | recombinant Pol eta, fluorescent DNA replication assay; further: potency means the concentration at half of the fitted maximal effect; on the % scale 0 is the no-effect control and ±100 the full control effect
Target sequence (Q9Y253 whole entry, looked up): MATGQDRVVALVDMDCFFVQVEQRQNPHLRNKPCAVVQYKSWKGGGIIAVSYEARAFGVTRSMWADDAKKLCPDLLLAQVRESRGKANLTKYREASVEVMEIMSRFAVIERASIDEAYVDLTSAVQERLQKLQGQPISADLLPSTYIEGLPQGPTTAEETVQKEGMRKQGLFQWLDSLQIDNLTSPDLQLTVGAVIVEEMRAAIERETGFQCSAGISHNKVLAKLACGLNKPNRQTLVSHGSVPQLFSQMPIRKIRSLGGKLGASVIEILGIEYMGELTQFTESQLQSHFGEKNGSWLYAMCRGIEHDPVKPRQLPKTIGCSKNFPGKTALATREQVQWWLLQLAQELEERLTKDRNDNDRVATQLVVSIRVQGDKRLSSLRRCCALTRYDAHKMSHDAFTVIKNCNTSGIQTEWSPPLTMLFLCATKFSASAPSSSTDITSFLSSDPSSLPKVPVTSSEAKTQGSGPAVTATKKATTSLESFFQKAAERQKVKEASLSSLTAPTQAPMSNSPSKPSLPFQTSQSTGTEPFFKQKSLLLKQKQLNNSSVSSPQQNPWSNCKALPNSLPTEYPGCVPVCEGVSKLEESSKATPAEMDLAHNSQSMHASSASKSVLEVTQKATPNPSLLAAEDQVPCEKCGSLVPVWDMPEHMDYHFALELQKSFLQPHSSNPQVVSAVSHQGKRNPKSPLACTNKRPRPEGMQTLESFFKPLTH
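Fluorescent replication assay: 50 nM final substrate added after a 15 min room-temperature compound preincubation with 10 nM enzyme. Signal taken at 0 min and again at 10 min.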
Pol iota inh: blocks human DNA polymerase iota activity; Q9UNA4; Pol iota fluorescent replication assay, 10 min; Potency, µM (highest dose often 115 µM), inactives show at the highest dose activity, negative = inhibition, usual class: inhibitors; 390,000 tested, 1% active; AID 588590; further: potency means the concentration at half of the fitted maximal effect
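Fluorescent replication assay read twice, at 0 min and 10 min after adding 50 nM (final) substrate. Enzyme (10 nM) and compounds were first incubated 15 min at room temperature; enzyme-free buffer wells were negative controls.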
POLK inh: DNA polymerase kappa (human) inhibition; 400,000 tested, 0.53% active; Potency, µM (titrated, usually from 107 µM), for inactives: at the highest dose activity, negative = inhibition, actives largely listed as inhibitors; purified Pol kappa, fluorescent DNA synthesis assay, 10 min; further: potency means the concentration at half of the fitted maximal effect; on the % scale 0 is the no-effect control and ±100 the full control effect
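Fluorescent qHTS in 1536-well format: enzyme (10 nM) and compound sat 15 min at room temperature before 50 nM substrate (final) was added. Signal taken at 0 and 10 min; no-enzyme buffer wells were negative controls.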
Pol beta inh: inhibitors of human DNA polymerase beta. Pol beta primer extension/strand displacement, fluorescence kinetic. Potency, µM (top dose mostly 114 µM), inactives show top-dose activity change, negative = inhibition, hits mostly inhibitors. 340,000 tested, 1.3% active. AID 485314; further: potency means the concentration at half of the fitted maximal effect; on the % scale 0 is the no-effect control and ±100 the full control effect
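Values derive from four-parameter Hill fits of normalized kinetic data: reads at 0 and 10 min following addition of 50 nM substrate to 10 nM Pol beta preincubated 15 min with compound.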
PI5P4Ka inh: PI5P4K alpha (human) kinase inhibition; P48426; PI5P4Kalpha enzyme, ADP-Glo luminescence, 60 min; stronger effect = lower value; max response, %; 330,000 tested, 1.2% active; AID 652105; active means max response of -50% or lower; inconclusive means between -30% and -50%; inactive means -30% or higher; further: value at the top dose of about 77 µM; on the % scale 0 is the no-effect control and ±100 the full control effect
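ADP-Glo luminescence end-point read after a 60 min room-temperature kinase reaction of PI5P4Kalpha plus substrate, initiated with ATP at 5 microM final. Buffer: 0.038 M HEPES pH 7.4, EGTA, 0.1% CHAPS, 5% DMSO.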
FEN1 inhibitor: blocks human flap endonuclease 1; P39748; 390,000 tested, 0.35% active; Recombinant FEN1 flap cleavage, fluorescence, 15 min; Potency, µM (titrated, usually from 114 µM), for inactives: at the top dose activity change, negative = inhibition, hits mostly inhibitors; further: potency means the concentration at half of the fitted maximal effect; on the % scale 0 is the no-effect control and ±100 the full control effect; nearly all actives have a fitted effect of over 65% in size
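Potency values derive from four-parameter Hill fits of normalized qHTS data. The reaction used 10 nM FEN1 preincubated 15 min at room temperature with compound, then 50 nM DNA substrate, read at 0 and 15 min.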
Numbers without * were called inactive; ? = inconclusive; · = not tested or not shown; ! = repeats disagree; [ ] = dose if it differs, or a comment. Unless noted, the call rests on the fitted dose curve; in most records, active means well fitted curve in the direction sought with a large enough effect; inconclusive means small, poorly fitted or top-dose-only effect, or another doubt; inactive means no such curve, though single readings can be large; an effect the other way counts as inactive or inconclusive.

SMILES	POLH inh	Pol iota inh	POLK inh	Pol beta inh	PI5P4Ka inh	FEN1 inhibitor
CCOC(=O)c1sc(NC(=O)C(C)C)c(C#N)c1C	-13%	?	-7%	17%	-68*	6%
COc1cc(-c2cccs2)cc(=O)c2c(C)oc(C)c12	-9%	?	-17%	14µM*	·	-31%
COc1ccccc1NC(=O)COc1ccc(/C=N/NC(=O)c2cccnc2)cc1	2%	22%	-1%	-15%	8	17%
O=C(O)CSC1=NS(=O)(=O)c2ccccc21	·	89µM*	?	·	·	?
CC(C)(C)OC(=O)C[C@H]1C/C=C\C[C@@H](CC(=O)N(CCO)Cc2ccccc2)C(=O)N[C@H](Cc2c[nH]c3ccccc23)COC1=O	-21%	40%	1%	·	-7	-6%
COc1ccc(NC(=O)CSc2nc(-c3ccccc3)nc3cc(=O)[nH]n23)cc1	-15%	?	?	25µM*	·	-3%
Cc1nc(C(=O)N(C)C)nn1-c1ccc(Cl)cc1Cl	6%	12%	-3%	38%	2	-5%
Cc1ccc(Oc2coc3cc(OC(=O)c4cccs4)ccc3c2=O)cc1	-2%	?	-19%	19%	·	-2%
COc1ccc2nc3sc(C(=O)N4CCN(c5ccc(F)cc5)CC4)cc3cc2c1	-17%	19%	6%	-13%	·	4%
O=C(NCc1ccccc1)c1ccc(CSc2nc3cccnc3n2Cc2cccc(F)c2)cc1	-17%	17%	-1%	-9%	·	10%
Cc1ccc2nc(Cl)c(C3CC(c4ccco4)=NN3C(=O)CCCC(=O)O)cc2c1 (centres undefined)	?	16µM*	35µM*	-4%	2	-13%
CN1CCN(c2ncnc3ccc(-c4ccc5c(c4)OCO5)cc23)CC1	·	·	-6%[60.1 µM]	·	·	·
COc1ccc2nc(N/C(N)=N/C(=S)Nc3c(C)cccc3C)nc(C)c2c1	-15%	-10%	14%	-7%	1	32µM*
IC(I)I	·	·	-5%[60.1 µM]	·	·	·
COC(=O)C1=C(C)N(CCCC(=O)O)C(=O)NC1c1ccccc1OS(=O)(=O)c1ccccc1[N+](=O)[O-] (centres undefined)	1%	-22%	-1%	·	-84*	-7%
O=C(Cc1ccccc1)N/N=C/c1ccc(OCC(=O)Nc2ccccc2)cc1	?	-11%	-9%	28µM*	-7	7%
Cc1ccc(-c2nc3ccccc3s2)cc1NC(=S)NC(=O)/C=C/c1ccco1	20µM*	?	-7%	?	-25	10%
CCCCc1nnc(SCCSc2nnc(CCCC)n2N)n1N	-10%	89µM*	-6%	28%	0	0%
C=CCc1ccccc1OCCSc1nc2ccc([N+](=O)[O-])cc2s1	-5%	7%	-15%	22%	-4	-13%
Cc1cc(O)c2c(c1)CC1C3CCC4CC(=O)CCC4(C)C3CC(=O)C21C (centres undefined)	-7%	19%	1%	·	0	-16%
CCOC(=O)c1sc(Nc2nc3cc4c(cc3s2)OCO4)cc1C	?	11%	-5%	35µM*	8	-9%
CCOC(=O)c1cc2c(=O)n3ccccc3nc2n(Cc2ccco2)c1=NC(=O)c1ccc(Br)cc1	-9%	45µM*	?	-3%	·	35µM*
O=C(N/N=C\c1cccnc1)c1cc(-c2ccc(Cl)s2)[nH]n1	?	?	-39%	14µM*	-25	?
CCN(CC)S(=O)(=O)c1cccc(C(=O)N/N=C/c2cccc(O)c2O)c1	-5%	20µM*	-42%	8%	-13	-16%
Cc1c(C(=O)N(C)C)sc2c1c(=O)n(-c1ccc(Cl)c(Cl)c1)c(=O)n2Cc1ccc(F)cc1	0%	8%	2%[60.1 µM]	11%	·	0%
SMILES	POLH inh	Pol iota inh	POLK inh	Pol beta inh	PI5P4Ka inh	FEN1 inhibitor
CCCCCCSc1nnc2[nH]c(=O)cc(N)n12	-16%	-15%	-1%	-1%	-13	-3%
O=C(O)c1ccc(N2CCCS2(=O)=O)cc1	-7%	-13%	-3%	17%	-10	12%
O=c1[nH]c(=O)c2[nH]c(=S)n(-c3ccccc3)c2[nH]1	-21%	28%	-3%	·	-56*	-3%
C=CCOc1ccc(/C=C2\SC(=S)N(NS(=O)(=O)c3ccccc3)C2=O)cc1	25µM*	?	-18%	?	-56*	5%
NC(=O)c1ccsc1NC(=O)COC(=O)c1ccc(Cl)c(N)c1	22µM*	?	-29%	·	?	0%
CC(=O)c1cc(O)c2ccccc2c1O	89µM*	4%	3%	?	?	?
Cc1c(C(=O)N/N=C/c2cccnc2)nnn1-c1nonc1N	1%	48%	3%	32%	7	-14%
CN(C)CC1CC/C(=C\c2ccc(O)cc2)C1=O (centres undefined)	?	?	-10%	·	-21	56µM*
O=S1(=O)CC(O)C(O)CS1 (centres undefined)	·	·	·	·	-69*	·
CCC(=O)N1CCc2cc(Br)cc(S(=O)(=O)CCC(=O)Nc3cccc(Cl)c3)c21	?	7%	-12%	-22%	·	21%
O=[N+]([O-])c1cnc(Sc2ccncn2)s1	4%	?	-4%	-1%	-21	-2%
COc1ccc(NC(=O)CNC(=O)Cn2c(C)cc3ccccc3c2=O)cc1OC	-25%	38%	6%	32µM*	8	8%
CCOC(=O)c1cc(C)n(CC2CCC(C(=O)Nc3cccc(C(C)=O)c3)CC2)c1C (centres undefined)	-8%	-2%	-5%	10%	·	-11%
CC1=NN(c2nc(N)nc(/C(C#N)=C/c3ccc([N+](=O)[O-])o3)n2)C(C)(C)C1	18µM*	?	-29%	·	?	9%
O=S(=O)(Nc1cc2nc3ccccc3nc2n1Cc1ccccc1)c1ccc(Cl)cc1	79µM*	10µM*	-34%	?	-14	-10%
Cc1ccc(C(=O)OCC(=O)Nc2ncc(Cl)cc2Cl)cc1NC(=O)c1ccco1	?	50µM*	-28%	?	·	2%
CCOc1ccc(OCC(=O)Nc2ccc(S(=O)(=O)Nc3cc(C)nc(C)n3)cc2)cc1	?	?	-5%	-1%	-25	-5%
COc1ccc(CCNC(=O)c2cc3c(=O)n4ccccc4nc3n(C3CCCCC3)c2=N)cc1OC	-23%	-14%	-7%	25µM*	0	?
CCn1cc(/C=N/NC(=O)COc2cccc3cccnc23)c2ccccc21	?	?	-2%	13µM*	-6	-14%
